Measurements as given in PubChem BioAssay AID371 (SRMLSC, 2006).
Out of some 3,300 compounds screened, about 280 (8.5%) were called active. The sample as a whole holds a higher share of actives than the screen did. A number with no mark means an inactive call.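 Rule for the calls: active = mean growth inhibition over the two runs of 50% or more; inactive = mean growth inhibition under 50%.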

Assay: A549 NSCLC cell proliferation inhibitors – ATP luminescence, human non-small cell lung line, primary screen (AID 371);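 note: compound exposure lasted 72 h before the ATP read; 0% = untreated cell signal and 100% = no luminescence left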
Conditions: at 10 µM, stronger effect = higher value
Cn1c(OCc2ccc3c(c2)OCO3)nc2c1c(=O)n(Cc1cccc(Cl)c1)c(=O)n2C gave a growth inhibition of -0.73%.
In the case of COc1ccc(C2N3CC4(C)CN2CC(C)(C3)C4O)cc1OC (stereo unspecified), the growth inhibition is reported as 0.13%.
C=C(C)CSc1nnc2n(C)c(=O)c3c4c(sc3n12)CCC4 showed a growth inhibition of 20.2%.
For Cn1c(=O)n(C)c2cc(C(=O)c3ccccc3)ccc21, the growth inhibition was 5.5%.
In the case of O=c1c2c3c(sc2n2cnnc2n1Cc1ccccc1)CN(Cc1ccccc1)CC3, the growth inhibition is reported as 70.5% (active).
Compound Cc1cccc(NC(=O)c2cc(N3CCOCC3)nc3ccccc23)c1 has a growth inhibition of 2.86%.
Compound Cc1cc(=O)[nH]c(COc2ccccc2)n1 has a growth inhibition of 6.76%.
In the case of Cc1cc(C)nc(N(C#N)CN2C(=O)c3ccccc3C2=O)n1, the growth inhibition is reported as -0.78%.
Work on CN(C)/C=C1\N=C(c2ccc(Cl)cc2Cl)OC1=O yielded a growth inhibition of 19.7%.
With Oc1c(Cl)cc(Cl)cc1Sc1cc(Cl)cc(Cl)c1O the growth inhibition was 82.9% (active).
For CCOC(=O)CSC1=C(C#N)C(=O)NC2(CCCCC2)S1, the growth inhibition was -4.21%.
CC1(C)Cc2c(sc3ncn4nnnc4c23)CO1 showed a growth inhibition of 0.79%.
Compound CCOc1ccc2nc(SCC(=O)Nc3ncccn3)[nH]c2c1 has a growth inhibition of -4.07%.
CCc1nc(NC2CCCCC2)c(C#N)c2c1COC(C)(C)C2 gave a growth inhibition of 46.1%.
C[C@]12CC[C@@H]3c4ccc(O)cc4CC[C@H]3[C@@H]1CCC2=O showed a growth inhibition of 14.8%.
In the case of Cc1nc2c(=O)n(C)c(=O)[nH]c2n1Cc1ccccc1, the growth inhibition is reported as 8.92%.
In the case of Cc1ccc2cc(CNC(C)C)c(=O)[nH]c2c1, the growth inhibition is reported as 2.25%.
In the case of Cc1ccnc(N2CCN(c3c4c(c(C#N)c5nc6ccccc6n35)CCC4)CC2)c1, the growth inhibition is reported as 7.43%.
With COc1ccc(CNc2oc(COc3ccccc3Cl)nc2C#N)cc1 the growth inhibition was 34.1%.
COCCc1ccc(OCC(O)CNC(C)C)cc1 (stereo unspecified) showed a growth inhibition of 1.47%.
In the case of COC(=O)c1ccc(C(=O)OC)c(NC(=O)c2cc3ccccc3o2)c1, the growth inhibition is reported as 5.58%.
For CCOC(=O)Cc1[nH]nc2c1C(c1cc(OC)ccc1OC)C(C#N)=C(N)O2 (stereo unspecified), the growth inhibition was -2.35%.
CCOC(=O)C1CCN(c2nc3ccccc3nc2C(C#N)C(=O)OCCOC)CC1 (stereo unspecified) showed a growth inhibition of 13.4%.
In the case of CCSc1nnc(NC(=O)NCC(F)(F)F)s1, the growth inhibition is reported as -0.28%.
In the case of CCNC(=O)c1cc2c(=O)n3cccc(C)c3nc2n(CCc2ccccc2)c1=N, the growth inhibition is reported as 70.5% (active).
For CCCSc1nnc(NC(=O)Nc2ccc(F)cc2)s1, the growth inhibition was 70.3% (active).
Compound C[C@]12CC[C@@H]3c4ccc(O)cc4CC[C@H]3[C@@H]1CC[C@@H]2OC(=O)CCC(=O)O has a growth inhibition of 14.8%.
In the case of COc1cc(C2C(C#N)=C(N)Oc3cc(N)ccc32)cc(OC)c1OC (stereo unspecified), the growth inhibition is reported as 51.6% (active).
Work on CCN(CC)CCCN1C(=O)C(=O)/C(=C(/O)c2ccc(Cl)cc2)C1c1ccccn1 (stereo unspecified) yielded a growth inhibition of -16.8%.
In the case of CCOP(=O)(c1ccccc1)c1nc(-c2ccccc2C)oc1N1CCCCC1 (stereo unspecified), the growth inhibition is reported as 90.3% (active).
With O=C(Oc1ccccc1N1C(=O)CCC1=O)c1ccco1 the growth inhibition was 6.54%.
